Assay outcomes from PubChem.
Shown are actives, neighbours in structure and some others; about 2.9% of the full set was active somewhere.
Mcl1 Noxa PPI: Mcl-1/Noxa interaction inhibition; inhibition, % at 21.7 µM; Q07820; hit rate 1.5% among 220,000; AID 1022; TR-FRET Mcl-1/Noxa peptide binding, 2 h;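 active = compounds that cut the protein-peptide binding signal by more than 50% relative to plate controls in a single-dose test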;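 also: His-tagged Mcl-1 with rhodamine Noxa BH3 peptide and terbium anti-His antibody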
Target sequence (Q07820 whole entry, looked up): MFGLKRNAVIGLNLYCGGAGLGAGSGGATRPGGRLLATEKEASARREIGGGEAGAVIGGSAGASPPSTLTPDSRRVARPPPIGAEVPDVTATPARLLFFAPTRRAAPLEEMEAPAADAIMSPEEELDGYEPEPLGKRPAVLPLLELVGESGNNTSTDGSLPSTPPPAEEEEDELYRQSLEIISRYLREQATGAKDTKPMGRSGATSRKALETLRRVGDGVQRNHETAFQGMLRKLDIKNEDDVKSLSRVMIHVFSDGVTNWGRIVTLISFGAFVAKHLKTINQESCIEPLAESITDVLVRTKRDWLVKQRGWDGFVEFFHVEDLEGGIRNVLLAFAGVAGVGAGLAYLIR
Mcl1 Bid PPI: disrupts binding of human Mcl-1 to Bid peptide. inhibition, % at 21.7 µM. hit rate 0.97% among 220,000. Q07820. AID 1021. TR-FRET Mcl-1/Bid-Dy647 peptide binding, 1536-well;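 active = compounds that cut the binding signal by more than half at the single screening dose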;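 also: His-tagged Mcl-1 with europium anti-His antibody binding Bid BH3 peptide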
Mcl-1 Bim block: human Bim-Mcl-1 interaction inhibition; hit rate 0.1% among 190,000; Q07820; Bead-based flow cytometry, Bim peptide-Mcl-1 binding; inhibition, % at 10 µM; in the data active = inhibition above about 40%
Pf gametocyte: inhibitors of late stage P. falciparum gametocyte viability; hit rate 0.065% among 150,000; P. falciparum stage V gametocytes, ATP luminescence, 24 h; inhibition, % at 10.9 µM; AID 743093;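 active = inhibition above the mean plus 3 SD of compounds within the control limits, set per campaign, cut at about 38% in these data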
14-3-3 Bad inh: disrupts binding of bovine 14-3-3 zeta to phospho-Bad peptide. TR-FRET 14-3-3zeta/Dy647-pBad peptide displacement, 1 h. hit rate 0.71% among 220,000. inhibition, % at 21.7 µM;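 active = inhibition above about 70%, limit read from the data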
Target sequence (P63103 whole entry, looked up): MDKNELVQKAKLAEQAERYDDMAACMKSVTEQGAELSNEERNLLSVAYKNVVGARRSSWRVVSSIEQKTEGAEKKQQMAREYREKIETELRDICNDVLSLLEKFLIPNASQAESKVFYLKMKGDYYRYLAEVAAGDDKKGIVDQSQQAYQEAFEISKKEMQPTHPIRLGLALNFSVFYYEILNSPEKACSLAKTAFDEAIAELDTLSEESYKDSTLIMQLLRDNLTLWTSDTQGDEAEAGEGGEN
Hck Nef HTS: human Hck-Nef kinase inhibition. hit rate 0.68% among 220,000. P08631. inhibition, % at 20 µM. Recombinant Hck-YEEI plus Nef, Z-Lyte FRET kinase assay;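 active = Hck-Nef kinase inhibition above about 50%, limit read from the data; inactive = inhibition below that limit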
A number is an active result; n = inactive; x = no result shown; ! = a repeat was not active; [ ] = remark or other dose.

SMILES	Mcl1 Noxa PPI	Mcl1 Bid PPI	Mcl-1 Bim block	Pf gametocyte	14-3-3 Bad inh	Hck Nef HTS
O=S(=O)(Nc1cccc(CCc2ccccn2)c1)c1ccc(Cl)cc1	n	n	x	n	n	n
C=C(C)C(=O)Nc1cccc(C2=NOC3(C2)C[C@@H](C(N)=O)N(C(=O)/C(C)=C/C)C3)c1 (some centres undefined)	73.4	n	x	n	n	n
Cc1ccc(-n2cccc2/C=C2/C(=N)N3C(=NC2=O)SN=C3S(C)(=O)=O)cc1	98.3	n	n	n	n	n
CCN1C(=O)/C(=C2/Sc3ccc(OC)cc3N2C)SC1=Nc1cccc(O)c1	70	65	n	n	n	n
COC(=O)c1ccc(C(=O)OC)c(NC(=O)Oc2ccccc2)c1	n	n	n	n	n	58
Cc1ccc(C(C)C)c(OCCN(C)C)c1	n	60	n	x	n	n
CCOc1ccc(Nc2ncnc3c2cnn3Cc2ccccc2)cc1	n	n	n	n	80	n
Nc1ccc(-c2nc3cc([N+](=O)[O-])ccc3o2)cc1	80	n	x	n	n	n
N=C1/C(=C\c2ccc(-c3cc(Cl)cc(Cl)c3)o2)C(=O)N=C2SC=C(c3ccccc3)N12	n	n	n	n	n	n
COC(=O)C1=C(C)N(C)C(=O)NC1c1cc2c(cc1[N+](=O)[O-])OCO2 (centres undefined)	52	n	n	n	n	n
O=C(CP(=O)(c1ccccc1)c1ccccc1)Nc1nc2ccc(Cl)cc2s1	n	96.9	x	n	n	n
Nc1ccc2c(c1)OC1(CCCCC1)O2	n	n	n	n	100	n
CC(C)N(C(=O)c1sc2cc([N+](=O)[O-])ccc2c1Cl)C(C)C	n	97	n	n	n	n
O=C(NCC1CCCO1)c1ccc2c(=O)n(-c3ccc(F)cc3)c(=S)[nH]c2c1 (centres undefined)	n	n	48	n	n	n
O=C(O)c1cccc(Cn2c(Cl)c(/C=N/NC(=O)c3cc4ccccc4cc3O)sc2=O)c1	87	n	x	n	n	n
C[c-]1[c-](C)[c-](C)[c-](C)[c-]1C.[Fe].c1cc2nccc(N3CCCC3)[c-]2c1 (centres undefined)	54.9!	n	x	n	n	n
O=C(N/N=C/c1ccc2c(c1)OCO2)c1sc2cc(Cl)ccc2c1Cl	n	51	n	n	n	n
O=C(NCCc1ccccc1)N1CCCC(CNS(=O)(=O)Cc2ccccc2)C1 (centres undefined)	54	n	n	n	n	n
CCC1Sc2ccccc2N(CC(=O)NC2CC2)C1=O (centres undefined)	n	n	n	n	n	n
O=C(/C=C/c1ccc(Cl)c([N+](=O)[O-])c1)Nc1ccc(NC(=O)c2ccco2)cc1	n	n	n	n	n	n
CCCCS(=O)(=O)CC(COc1ccccc1)OC(=O)c1ccccc1 (centres undefined)	n	n	n	n	n	n
Cc1ccc(C(C)C)c(OCC(=O)N/N=C/c2ccc(S(=O)(=O)O)o2)c1	n	n	x	n	n	n
COc1ccc(CC(=O)Nc2cc(=O)n(C)c(=O)n2C)cc1	n	n	n	x	n	n
CC(=O)c1cc2c(cc1NS(=O)(=O)c1ccccc1C)OCO2	n	n	n	n	n	n
CCN(CC)CCNC(=O)c1ccc(NC(=O)COc2ccccc2F)cc1	n	n	n	n	n	n
SMILES	Mcl1 Noxa PPI	Mcl1 Bid PPI	Mcl-1 Bim block	Pf gametocyte	14-3-3 Bad inh	Hck Nef HTS
CCc1nnc(NC(=O)c2cccc(OC)c2)s1	n	n	n	n	n	n
CCN1CCN(C2=NC(=O)/C(=C/c3ccc(C)o3)S2)CC1	n	n	n	x	n	n
Cc1ccc(S(=O)(=O)N(CC(=O)N/N=C/c2cccc(Cl)c2)c2cccc3cccnc23)cc1	n	86.2	n	x	n	n
CN1CCN(C(=S)c2cn(Cc3ccccc3F)c3ccccc23)CC1	n	86	n	n	n	n
c1ccc(C(c2ccccn2)c2ccccn2)cc1	n	n	n	n	n	n
CCN(CC)c1ccc(N2C(=O)/C(=C/c3ccccn3)SC2=S)cc1	n	n	x	n	n	n
O=C(c1ccccc1F)N1CCN=C1c1ccccc1	n	n	n	n	n	n
Cn1c(=O)c2c(ncn2CC(=O)OCC(=O)Nc2cc(Cl)ccc2Cl)n(C)c1=O	n	n	n	n	n	n
COCc1cc(C)nc(N/N=C/c2ccc(-c3ccc(C(=O)O)c(Cl)c3)o2)c1C#N	n	n	n	x	n	n
COc1cccc(Nc2nnc(SCC(=O)Nc3sccc3C(N)=O)s2)c1	60.4	n	n	n	n	n
CCN(CC)S(=O)(=O)c1cccc(NC(=O)c2ccc(Br)cc2)c1	n	n	n	n	n	n
CNCc1ccccc1Sc1cc(O)ccc1O	99.3	n	n	n	n	n
CC1(C)CC(=O)C(C(=O)C2CCN(S(=O)(=O)c3ccccc3)CC2)C(=O)C1	n	n	n	n	71	n
Cc1c(C(=O)Nc2ccc(F)cc2)cn2c(nc3ccccc32)c1C#N	n	n	x	n	n	n
O=C(CSc1ccsc1[N+](=O)[O-])N1CCCCCC1	n	n	n	n	n	n
CC(=O)c1ccc(-n2c(-c3cc(-c4ccco4)[nH]n3)n[nH]c2=S)cc1	63	n	n	x	n	n
COc1ccc(NC(=O)CN2CCN(c3ccc(C)cc3C)CC2)cc1	x	x	x	n	x	x
N#C/C(=C(/O)c1ccc(-c2cccc([N+](=O)[O-])c2)o1)c1nc2ccccc2s1	88	n	n	n	92	n
CCCCNC(=O)CSc1nc2cc(OC)c(OC)cc2c(=O)n1Cc1ccc(OC)cc1	n	n	n	n	n	n
O=C(NCCc1c[nH]c2ccccc12)/C(=C\c1cccnc1)NC(=O)c1ccccc1Br	n	n	x	n	n	n
O=C(NNC(=O)C12CC3CC(CC(C3)C1)C2)c1ccco1	n	n	88	x	n	n
COc1ccc(CN2C(=O)Cc3c2nc(N)c2c(N)nc(N4CCCCC4)c(C#N)c32)cc1	58	n	n	x	n	n
N#C/C(=C\c1ccc(/C=C(/C#N)c2nn(CCO)c(N)c2C#N)cc1)c1nn(CCO)c(N)c1C#N	58	62	n	n	n	n
Cc1ccc(OCC(=O)NC(=S)Nc2cccc(NC(=O)c3ccc(Cl)cc3Cl)c2)cc1	n	63	n	x	n	n
CC(C)n1nc(C(=O)N2CCN(S(=O)(=O)c3cccs3)CC2)c2ccccc2c1=O	n	n	x	n	n	n
COc1ccc(C2SCC(=O)N2CCCN(C)C)cc1 (centres undefined)	n	91.5	n	x	n	n
Cc1ccc(N/N=C(\C#N)C(=N)N2CCCCC2)cc1	n	n	x	n	n	n
